SW480 rereplic: inducers of DNA re-replication in SW480 colon cancer cells; SW480 DNA re-replication, Hoechst DNA content imaging, 48 h; Potency, µM (doses to about 46.1 µM), most hits filed as activators; 1.8% of 340,000 active; AID 624297; further: nearly all actives have a fitted effect of over 55% in size
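Compounds, transferred as 23 nL by pin tool, were incubated with cells for 48 hr; DNA content per nucleus was then quantified by Hoechst staining and fluorescence plate imaging.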
D3 ag: activates the human D3 dopamine receptor; D3R DiscoveRx beta-arrestin cells, luminescence, 90 min; max activation, %; 0.58% of 410,000 active; in the data active means max activation above about 30%
Target sequence (P35462 whole entry, looked up): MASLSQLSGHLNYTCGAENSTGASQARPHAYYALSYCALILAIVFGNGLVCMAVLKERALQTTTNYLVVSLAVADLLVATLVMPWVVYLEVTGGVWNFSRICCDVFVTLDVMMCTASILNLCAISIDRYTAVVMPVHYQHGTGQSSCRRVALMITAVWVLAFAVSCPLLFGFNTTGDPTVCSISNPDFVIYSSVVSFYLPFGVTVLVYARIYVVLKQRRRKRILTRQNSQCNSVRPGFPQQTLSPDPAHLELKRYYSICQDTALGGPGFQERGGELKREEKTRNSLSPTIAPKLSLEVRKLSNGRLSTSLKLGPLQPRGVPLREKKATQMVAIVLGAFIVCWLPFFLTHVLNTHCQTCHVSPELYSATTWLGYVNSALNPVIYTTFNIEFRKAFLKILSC
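Cells at 1500/well, incubated overnight, then treated with pinned compounds (dopamine as control) for 90 min at 37 degrees C. DiscoveRx reagent added for 30 - 60 minutes at room temperature; luminescence read.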
KB-3-1 tox: kills parental KB-3-1 adenocarcinoma cells; KB-3-1 viability, CellTiter-Glo ATP luminescence, 72 h; Potency, µM (titrated, usually from 46.1 µM), usual class: cytotoxic; 1.4% of 400,000 active; further: nearly all actives have a fitted effect of over 60% in size
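Using CellTiter-Glo luminescence, growth of non-resistant KB-3-1 adenocarcinoma cells is assessed 72 h after pin-tool compound addition at 37 °C. Normalized responses across the concentration series yield fitted curves.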
KB-V1 MDR tox: kills drug-selected multidrug resistant KB-V1 cells | KB-V1 MDR cells viability, CellTiter-Glo, 72 h | 3.4% of 400,000 active | AID 1347076 | Potency, µM (highest dose often 46.1 µM), actives largely listed as cytotoxic; further: nearly all actives have a fitted effect of over 60% in size
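KB-V1 cells (P-gp-expressing MDR subline of KB-3-1) in phenol-red-free DMEM with 10% FBS were exposed to library compounds over a concentration series for 72 h at 37 degrees C. Viability read by CellTiter-Glo luminescence; concentration-effect curves fitted after normalization.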
MCF10A rereplic: inducers of DNA re-replication in MCF 10A breast cells | Potency, µM (top dose mostly 46.1 µM), actives largely listed as activators | 2.9% of 350,000 active | MCF 10A DNA re-replication, Hoechst nuclear intensity, 48 h; further: nearly all actives have a fitted effect of over 50% in size
D3 antag: antagonists of human D3 dopamine receptor. P35462. D3R cells, DiscoveRx beta-arrestin luminescence, antagonist mode; active compounds read low. max response, negative = inhibition, %. 2.5% of 360,000 active. AID 652054; in the data active means max response below about -50%; inconclusive means no clear call, values can overlap the other calls
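Cells expressing the human receptor were seeded at 1500 cells/well, incubated overnight at 37 degrees C in 5% CO2, then exposed to library compounds with dopamine controls for 90 minutes at 37 degrees C before luminescent detection.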
A number is an active result; - = inactive; ? = inconclusive; . = not tested or not shown; ! = not confirmed by another sample. A selection: hits, their analogues and other compounds. The true share with any hit is near 8.9%. Unless noted, the call rests on the fitted dose curve; in most records, active means well fitted curve in the direction sought with a large enough effect; inconclusive means small, poorly fitted or top-dose-only effect, or another doubt; inactive means no such curve, though single readings can be large; an effect the other way counts as inactive or inconclusive.

SMILES | SW480 rereplic | D3 ag | KB-3-1 tox | KB-V1 MDR tox | MCF10A rereplic | D3 antag
COc1cc(SC)ccc1C(=O)Nc1ccccn1 | - | - | - | - | - | -
Cn1nccc1C(=O)N1CCOCC1 | - | - | - | - | - | -
Cn1c(SCC(=O)N/N=C/c2ccc([N+](=O)[O-])s2)nnc1-c1ccccc1 | ? | - | 20.6µM | ? | 18.4µM | ?
COc1ccccc1N=Nc1ccc(O)c2ncccc12 | - | - | - | ? | - | -89.6
O/N=C/c1ccc(OCc2ccccc2)c(Br)c1 | ? | - | ? | 11.6µM | 25.9µM | -
Cc1ccccc1NC(=O)c1sc2nc3c(c(-c4ccco4)c2c1N)CCC3 | 9.2µM | - | - | - | ? | ?
O=C(CCc1nc2ccccc2c(=O)[nH]1)Nc1ccc(F)cc1 | - | - | - | - | - | -53.7
COc1ccc(OC)c(CNS(=O)(=O)c2ccc3[nH]c4c(c3c2)CCCCC4)c1 | . | - | ? | 20.6µM | . | .
CC(CNC(=O)c1cnn(-c2ccc(F)cc2)c1-n1cccc1)c1ccccc1 (configuration not stated) | . | - | ? | 21µM | . | .
Oc1ccc(CNc2ccccc2F)c2cccnc12 | ? | - | 20.6µM! | ? | ? | -
COc1ccc(COCC(O)CN2CCC(CN3C(=O)c4cccc5cccc(c45)C3=O)CC2)cc1OC (configuration not stated) | - | - | - | ? | - | -
Cc1cc(Cl)c(OCCCCN2CCOCC2)c(Br)c1 | - | - | - | ? | ? | -
CCOc1ccccc1CNc1ncnc2ccc(-c3c(C)noc3C)cc12 | - | . | ? | - | ? | .
CCc1nc(SCC(=O)N2c3ccccc3Sc3ccccc32)c2ccccc2n1 | - | - | - | 8.2µM | - | -
CCn1c(CSc2nc(C)cc(C)n2)nnc1SCC(=O)Nc1ccccc1 | - | - | - | 20.6µM | - | -
Cc1ccc2cc(CN(c3ccccc3)S(=O)(=O)c3ccccc3)c(=O)[nH]c2c1 | - | - | - | - | - | -
CC1Cc2ccccc2N1C(=O)CSc1nc2ccc(NC(=O)COc3ccccc3)cc2s1 (configuration not stated) | . | - | - | - | . | .
CN(CC(=O)Nc1ccc(Br)cc1)Cc1ccccc1 | - | - | - | - | - | ?
COc1ccc(C2=NOC(C(=O)Nc3cccnc3)C2)cc1 (configuration not stated) | - | - | - | - | - | -
NC(=O)/C=C\c1cn(-c2ccccc2)nc1-c1ccc2c(c1)OCCO2 | - | - | - | 14.6µM | ? | -
Cn1c(COc2ccccc2O)[n+](C)c2ccccc21 | - | - | - | - | - | -
CCOc1ccc(N2CC(O)=C(c3nc4ccccc4c(=O)[nH]3)C2=N)cc1 | - | - | - | - | - | -
CCOc1ccccc1N1CC(C(=O)N(Cc2nnc(-c3ccccc3Cl)o2)C2CC2)CC1=O (configuration not stated) | - | - | - | ? | - | -
CCOc1ccc(NC2=CC(=O)CCC2)cc1 | - | - | - | - | - | -
COc1ccc(Cn2nnnc2CN2CCc3ccccc32)cc1 | 23µM | - | - | - | - | -
SMILES | SW480 rereplic | D3 ag | KB-3-1 tox | KB-V1 MDR tox | MCF10A rereplic | D3 antag
O=C(COC(=O)c1cccs1)NCCN1C(=O)CSC1=O | - | - | - | - | - | -
COc1ccc(NC(=O)N2c3ccccc3CC2C)cc1OC (configuration not stated) | - | - | - | ? | - | ?
CC(=O)Nc1ccc(Nc2nc(-c3sc(NC(C)=O)nc3C)cs2)cc1 | - | - | ? | - | ? | -
Cc1ccccc1-n1c(CSC(=N)N)nc2ccccc2c1=O | ? | - | - | - | ? | -72
COc1ccc(C(=O)Oc2c(CN3CCOCC3)cc(Cl)c3cccnc23)cc1 | ? | - | 10µM | ? | ? | -
O=c1ccc(-c2ccccc2)nn1Cc1ccccc1 | - | - | - | - | - | -
Cc1ccc(-c2c(C(=O)NCc3ccccc3)oc(=O)c3ccccc23)cc1 | - | - | - | ? | - | -
CCCOc1ccc(NC(=O)CC2C(=O)N(c3ccc(C)cc3)C(=O)N2Cc2cccc(OC)c2)cc1 (configuration not stated) | . | - | . | . | . | .
CC1=C/C(=N\NC(=S)Nc2cccnc2)CC(C)(C)C1 | ? | - | - | ? | ? | -50.6
COc1ccc(C[C@@H]2C(=O)N[C@H](C)C(=O)N(C)[C@@H]3Cc4ccc(cc4)Oc4cc(ccc4O)C[C@H](C(=O)N[C@@H](C)C(=O)N[C@H](C)C(=O)N2C)N(C)C3=O)cc1 | . | . | - | - | . | .
CC(=O)Cc1nsc(NC(=O)c2ccc(-c3cccc(C(F)(F)F)c3)o2)n1 | ? | - | ? | 5.8µM | 13µM | -
Cc1cccc(OCC(=O)Nc2nnc(S(=O)(=O)N3CCc4ccccc43)s2)c1 | . | - | . | . | . | .
CC1CC(C)C(=O)C(C(CC2CC(=O)NC(=O)C2)OC(=O)CC(=O)c2ccccc2)C1 (configuration not stated) | - | - | 2.6µM | ? | ? | -
Cc1nn(-c2ccccc2)c2sc(C(=O)NNC(=O)COc3ccccc3)cc12 | - | - | - | - | - | -
COc1ccc(C2=CCN3CCCCC3C2)c(-c2ccc(OC)c(OC)c2)c1 (configuration not stated) | - | - | ? | ? | 8.2µM | -
Cc1[nH]n(-c2ccccc2)c(=S)c1C=Nc1cccc([N+](=O)[O-])c1 | - | - | - | - | ? | -100
CCOC(=O)c1sc(Nc2nc3cc4c(cc3s2)OCO4)cc1C | - | - | - | - | ? | -
Cc1c(C(=O)N/N=C/c2ccc(N(C)C)cc2)[nH]c2ccc(Cl)cc12 | ? | - | 5.8µM | 5.8µM | - | -
COc1cc(C(CC(=O)NCc2ccc(F)cc2)N2Cc3ccccc3C2=O)cc(OC)c1OC (configuration not stated) | . | - | ? | - | . | .

High-throughput results as filed in PubChem BioAssay.
